Test results published in PubChem BioAssay (NCATS).
Inconclusive results are not listed. Calls of active or inactive are those of the source. The call rests on the fitted dose curve; in most records, active means well fitted curve in the direction sought with a large enough effect; inconclusive means small, poorly fitted or top-dose-only effect, or another doubt; inactive means no such curve, though single readings can be large; an effect the other way counts as inactive or inconclusive.

Experiments:
C33A = test: Primary qHTS to identify gynecologic anti-cancer compounds using libraries of approved drugs and bioactive compounds (AID 1345084); details: Gynecologic cancer cell panel viability, ATPlite luminescence, 48 h; series mostly up to 57.5 µM; further: nearly all actives have a fitted effect of over 55% in size; further: potency means the concentration at half of the fitted maximal effect
Summary of the method: (§1)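 Cytotoxicity screen measuring ATP content by luciferase luminescence. Each compound is applied at five concentrations for 48 h at 37 C with 5% CO2.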

CASKI = test: as above; details: Gynecologic cancer cell panel viability, ATPlite luminescence, 48 h; series mostly up to 57.5 µM
Summary of the method: as §1

Es-2 = test: as above; details: Gynecologic cancer cell panel viability, ATPlite luminescence, 48 h; series mostly up to 57.5 µM
Summary of the method: as §1

HeLa = test: as above; details: Gynecologic cancer cell panel viability, ATPlite luminescence, 48 h; series mostly up to 57.5 µM
Summary of the method: as §1

Hek293T = test: as above; details: Gynecologic cancer cell panel viability, ATPlite luminescence, 48 h, control line for the selectivity index; series mostly up to 57.5 µM
Summary of the method: as §1

JEG-3 = test: as above; details: Gynecologic cancer cell panel viability, ATPlite luminescence, 48 h; series mostly up to 57.5 µM
Summary of the method: as §1

OV90 = test: as above; details: Gynecologic cancer cell panel viability, ATPlite luminescence, 48 h; series mostly up to 57.5 µM
Summary of the method: as §1

PA-1 = test: as above; details: Gynecologic cancer cell panel viability, ATPlite luminescence, 48 h; series mostly up to 57.5 µM
Summary of the method: as §1

SKOV3 = test: as above; details: Gynecologic cancer cell panel viability, ATPlite luminescence, 48 h; series mostly up to 57.5 µM
Summary of the method: as §1

Tov-21-G = test: as above; details: Gynecologic cancer cell panel viability, ATPlite luminescence, 48 h; series mostly up to 57.5 µM
Summary of the method: as §1

Tov112D = test: as above; details: Gynecologic cancer cell panel viability, ATPlite luminescence, 48 h; series mostly up to 57.5 µM
Summary of the method: as §1

CAOV3 = test: as above; details: Gynecologic cancer cell panel viability, ATPlite luminescence, 48 h; series mostly up to 57.5 µM
Summary of the method: as §1

[1] = qHTS assay to identify inhibitors of the type 1 interferon - major histocompatibility complex class I in skeletal muscle: Counter screen cell viability and HiBit confirmation (AID 1347412); details: iHSKM muscle cells + IFN-b, HiBiT or CellTiter-Glo, 24 h; Viability; at 45.9 µM (top of the series); further: nearly all actives have a fitted effect of over 60% in size
Summary of the method: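 HLA-B*08:01–HiBiT knock-in immortalized human myoblasts (C25cl48) stimulated with 4.0 ng/ml human IFN-beta and dosed with compound in a 12-point 1:3 titration (top final 46 uM). After 24 hrs at 37 C, HiBiT lytic luminescence or CellTiter Glo ATP read out.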
On the % scale 0 is the no-effect control and ±100 the full control effect.

O=C(NCc1ccccc1)c1ccc2c(=O)n(-c3cccc(C(F)(F)F)c3)c(=S)[nH]c2c1
inactive: Potency (C33A) | Potency (CASKI) | Potency (Es-2) | Potency (HeLa) | Potency (Hek293T) | Potency (JEG-3) | Potency (OV90) | Potency (PA-1) | Potency (SKOV3) | Potency (Tov-21-G) | Potency (Tov112D)

Cc1ccc(F)cc1S(=O)(=O)N[C@@H]1CCN(Cc2ccc(OC(C)C)cc2)C1
inactive: Potency (C33A) | Potency (CASKI) | Potency (Es-2) | Potency (HeLa) | Potency (Hek293T) | Potency (JEG-3) | Potency (OV90) | Potency (PA-1) | Potency (SKOV3) | Potency (Tov-21-G) | Potency (Tov112D)

CN1CCC(NC(=O)c2cc(-c3c(O)cc(O)cc3Oc3ccc([N+](=O)[O-])cc3)on2)CC1
inactive: Potency (HeLa)
active: Potency (C33A) 0.708 µM | Potency (CAOV3) 0.398 µM | Potency (Hek293T) 1 µM | Potency (PA-1) 0.794 µM | Potency (SKOV3) 1.58 µM | Potency (Tov-21-G) 0.562 µM

Cn1ncc(Cl)c1-c1cc(C(=O)N[C@H](CN)Cc2cccc(F)c2)sc1Cl
active: Potency (C33A) 11.2 µM | Potency (Hek293T) 2.82 µM | Potency (PA-1) 25.1 µM | Potency (SKOV3) 14.1 µM | Potency (Tov-21-G) 1.58 µM
inactive: Potency (CAOV3)

CCCC1(CCC)CCC2(CCN(CCCN(CC)CC)C2)CC1
active: Potency (C33A) 6.31 µM | Potency (CASKI) 8.91 µM | Potency (Es-2) 10 µM | Potency (HeLa) 7.08 µM | Potency (Hek293T) 8.91 µM | Potency (JEG-3) 5.62 µM | Potency (OV90) 7.08 µM | Potency (PA-1) 5.01 µM | Potency (SKOV3) 7.94 µM | Potency (Tov-21-G) 6.31 µM

CC(=O)O[C@H]1C[C@H](OC(C)=O)[C@]2(C)[C@H](CC[C@@]34O[C@@H]3C3=C(C)C(=O)O[C@@H]3C[C@H]42)C1(C)C
inactive: Potency (C33A) | Potency (CASKI) | Potency (Es-2) | Potency (HeLa) | Potency (Hek293T) | Potency (JEG-3) | Potency (OV90) | Potency (PA-1) | Potency (SKOV3) | Potency (Tov-21-G) | Potency (Tov112D)

C=C1C(=O)O[C@@H]2C=C(COC(C)=O)CC/C=C(\CO)CC[C@@H]12
inactive: Potency (C33A) | Potency (CASKI) | Potency (Es-2) | Potency (HeLa) | Potency (Hek293T) | Potency (JEG-3) | Potency (OV90) | Potency (PA-1) | Potency (SKOV3) | Potency (Tov-21-G) | Potency (Tov112D)

COc1cc(O)cc(/C=C/c2cccc(O)c2)c1
inactive: Potency (C33A) | Potency (CASKI) | Potency (Es-2) | Potency (HeLa) | Potency (Hek293T) | Potency (JEG-3) | Potency (OV90) | Potency (PA-1) | Potency (Tov-21-G) | Potency (Tov112D)

CC(=O)OC1CC(C)(C(=O)O)CC2C3=CC(=O)C4C5(C)CCC(OC6OC(C(=O)O)C(O)C(O)C6OC6OC(C(=O)O)C(O)C(O)C6O)C(C)(C)C5CCC4(C)C3(C)CCC12C (centres undefined)
inactive: activity change, negative = cytotoxicity (C33A) 10.4% [at 11.6 µM] | activity change, negative = cytotoxicity (CASKI) 12.9% [at 11.6 µM] | activity change, negative = cytotoxicity (Es-2) 12.5% [at 11.6 µM] | activity change, negative = cytotoxicity (HeLa) 14.8% [at 11.6 µM] | activity change, negative = cytotoxicity (Hek293T) 7.86% [at 11.6 µM] | activity change, negative = cytotoxicity (JEG-3) 5.64% [at 11.6 µM] | activity change, negative = cytotoxicity (OV90) 2.42% [at 11.6 µM] | activity change, negative = cytotoxicity (PA-1) 22.8% [at 11.6 µM] | activity change, negative = cytotoxicity (SKOV3) 0% [at 11.6 µM] | activity change, negative = cytotoxicity (Tov-21-G) -2.43% [at 11.6 µM] | activity change, negative = cytotoxicity (Tov112D) -0.209% [at 11.6 µM]

C=C1CC[C@H]2C(=C)CC[C@H]3C(=C)C(=O)O[C@@H]3[C@@H]12
inactive: Potency (C33A) | Potency (CASKI) | Potency (Es-2) | Potency (HeLa) | Potency (Hek293T) | Potency (JEG-3) | Potency (OV90) | Potency (PA-1) | Potency (SKOV3) | Potency (Tov-21-G) | Potency (Tov112D)

Cc1ccc(-c2ncccn2)c(C(=O)N2C[C@H](COc3ccc(F)cn3)CC[C@H]2C)c1
inactive: Potency (C33A) | Potency (CASKI) | Potency (Es-2) | Potency (HeLa) | Potency (Hek293T) | Potency (JEG-3) | Potency (OV90) | Potency (PA-1) | Potency (Tov-21-G) | Potency (Tov112D)

CC(=O)O[C@H]1CC[C@]2(C)[C@H]3CC[C@]4(C)Oc5oc(C)cc(=O)c5C[C@H]4[C@]3(C)CC[C@H]2C1(C)C
inactive: Potency (C33A) | Potency (CASKI) | Potency (Es-2) | Potency (HeLa) | Potency (Hek293T) | Potency (JEG-3) | Potency (OV90) | Potency (PA-1) | Potency (SKOV3) | Potency (Tov-21-G) | Potency (Tov112D)

O=C1NC(=O)C(c2cnc3ccccn23)=C1c1cn2c3c(cc(F)cc13)CN(C(=O)N1CCCCC1)CC2
active: Potency (PA-1) 17.8 µM
inactive: Potency (C33A) | Potency (CASKI) | Potency (Es-2) | Potency (HeLa) | Potency (Hek293T) | Potency (JEG-3) | Potency (OV90) | Potency (SKOV3) | Potency (Tov-21-G) | Potency (Tov112D) | activity change, negative = inhibition [1] -0.987%

CC(=O)CC(=O)Nc1ccc(Cl)c(C(F)(F)F)c1
inactive: Potency (C33A) | Potency (CASKI) | Potency (Es-2) | Potency (HeLa) | Potency (Hek293T) | Potency (JEG-3) | Potency (OV90) | Potency (PA-1) | Potency (Tov-21-G) | Potency (Tov112D)

CN(C)C(=O)C(=O)c1cn(C)c2cc(Cl)c(C(=O)N3CCC(Cc4ccc(F)cc4)CC3)cc12
inactive: Potency (C33A) | Potency (CASKI) | Potency (Es-2) | Potency (HeLa) | Potency (Hek293T) | Potency (JEG-3) | Potency (OV90) | Potency (PA-1) | Potency (SKOV3) | Potency (Tov-21-G) | Potency (Tov112D)

O=C(Nc1cccnc1)c1cc(-c2ccnc(F)c2)ccc1OCc1ccccc1
inactive: Potency (C33A) | Potency (CASKI) | Potency (Es-2) | Potency (HeLa) | Potency (Hek293T) | Potency (JEG-3) | Potency (OV90) | Potency (PA-1) | Potency (Tov-21-G) | Potency (Tov112D)

COc1ccc(OC)c(-c2ccc(NC(=O)c3ccncc3F)cc2)c1
inactive: Potency (C33A) | Potency (CASKI) | Potency (Es-2) | Potency (HeLa) | Potency (Hek293T) | Potency (JEG-3) | Potency (OV90) | Potency (PA-1) | Potency (SKOV3) | Potency (Tov-21-G) | Potency (Tov112D)

CC(=O)OC(C)(C)/C=C/C(=O)C(C)(O)C1C(O)CC2(C)C3CC=C(C(C)(C)C(=O)O)C(CC(=O)O)C3(C)C(=O)CC12C (centres undefined)
inactive: Potency (C33A) | Potency (CASKI) | Potency (Es-2) | Potency (HeLa) | Potency (Hek293T) | Potency (JEG-3) | Potency (OV90) | Potency (PA-1) | Potency (Tov-21-G) | Potency (Tov112D)
